Methyltransferases: Primary Screen for Target Class Profiling of Small Molecule Inhibitors of Methyltransferases. actives 3.9% (n = 25,000). calls only at 40 µM. purified enzyme, MTase-Glo SAH luminescence; hits give low values. AID 1745853, 2022; call rule not given here
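Each enzyme was reacted with SAM and its substrate, with compounds tested once at 40 uM; SAH formed was read by MTase-Glo luminescence.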
Starred values were filed as active, the others as inactive; ! = not active in a repeat. The entries come from a sample that favours hits as a whole. % is set by controls: 0 for no effect and ±100 for the full control effect.

Results for COCCN1C(=O)c2ccccc2C(C(=O)NCc2ccc(Cl)cc2)C12CCCC2 (configuration not stated) ?
Methyltransferases: inactive

How did COc1ccc(N(C(=O)C2CCCCC2)S(=O)(=O)c2ccc3c(c2)n(C)c(=O)n3C)cc1 do in these assays?
Methyltransferases: inactive

Results for CCC(CC)CC1(C(=O)Nc2ccccc2SC(=O)C(C)C)CCCCC1 ?
Methyltransferases: inactive

What do the screens show for `CCc1cc(C(=O)N2CCC(c3nnc(Cn4cncn4)n3C)CC2)no1`?
Methyltransferases: inactive

Results for Cc1ccc(-c2cc3c(ccn3C)c(C(=O)NCc3cccnc3)n2)cn1 ?
Methyltransferases: inactive

Results for COc1cc2c(NC3CCN(CC4CCCCC4)CC3)nc(N3CCCN(C(C)C)CC3)nc2cc1OCCCN1CCCCC1 ?
Methyltransferases: active!

What do the screens show for `Cc1ccc(Cl)cc1N1CCN(S(=O)(=O)c2ccc3c(c2)n(C)c(=O)n3C)CC1`?
Methyltransferases: inactive

What do the screens show for `COc1ccc(NC(=O)N2CCn3cccc3C2C)c(OC)c1` (configuration not stated)?
Methyltransferases: inactive

Results for C/C=C(\C)C(=O)OCC1OC(OCC2OC(OC3(CO)OC(CO)C(O)C3O)C(O)C(O)C2O)C(O)C(O)C1O (configuration not stated) ?
Methyltransferases: inactive

How did CC1CCCCN1CCCN1C(=O)c2ccc(-c3ccco3)n2CC1(C)C(=O)NC1CCCCCC1 (configuration not stated) do in these assays?
Methyltransferases: inactive

Results for CCCN1C(=O)c2c(C(=O)NCCc3ccccc3OC)ncn2CC1(C)C(=O)NC1CCCC1 (configuration not stated) ?
Methyltransferases: inactive

What do the screens show for `O=C(CCc1nnc2n(CCc3ccccc3)c(=O)c3ccccc3n12)N1CCN(Cc2ccccc2)CC1`?
Methyltransferases: inactive

How did COc1cccc(NC(=O)CSc2nnc3n(CC(C)C)c(=O)c4ccc(Cl)cc4n23)c1 do in these assays?
Methyltransferases: inactive

How did CC[C@H](C)NC(=O)c1sc(=S)n2c1[nH]c(=O)c1cc(Cl)ccc12 do in these assays?
Methyltransferases: active

How did Cc1cccc(CN2CCCn3nc(C(=O)NCCc4cccs4)cc3C2=O)c1 do in these assays?
Methyltransferases: inactive

Results for CC(C)Oc1ccc(CN2C(=O)c3cc4sccc4n3CC2(C)C(=O)NC2CCCCCC2)cc1 (configuration not stated) ?
Methyltransferases: inactive

What do the screens show for `COc1ccccc1CC(=O)NCCn1cccc1-c1nc(-c2ccccc2)no1`?
Methyltransferases: inactive

What do the screens show for `COc1ccc(-c2nc(-c3cc(C(F)(F)F)cc(C(F)(F)F)c3)n(Cc3ccc(C(N)=O)cc3)c2-c2ccc(OC)cc2)cc1`?
Methyltransferases: active

Results for CN(C)CCCc1cc(C(=O)Nc2ccc(-c3ccncc3)cc2)ccc1O ?
Methyltransferases: active

Results for Cc1ccc(S(=O)(=O)/C=C/C#N)cc1 ?
Methyltransferases: active!

What do the screens show for `Cc1oc(C(O)c2ccccc2)nc1C(=O)Nc1ccc(C(=O)Nc2ccccc2)cc1` (configuration not stated)?
Methyltransferases: inactive

How did O=C(CCCN1CCN(c2ccc(F)cc2)CC1)NC1c2ccccc2CSc2ccccc21 (configuration not stated) do in these assays?
Methyltransferases: inactive

How did O=C(NCc1ccc2c(c1)OCO2)c1n[nH]nc1Nc1ccc(Cl)cc1 do in these assays?
Methyltransferases: inactive

Results for CNc1cc(OC)c(C(=O)N[C@@H]2CCN(Cc3ccccc3)[C@@H]2C)cc1Cl ?
Methyltransferases: inactive

How did COc1ccccc1CNC(=O)c1cc2n(n1)CC(C)(C(=O)NCc1ccc(F)cc1)N(C)C2=O (configuration not stated) do in these assays?
Methyltransferases: inactive

Results for NC(=O)c1cccc2[nH]c(-c3ccc(C4CCCN4)cc3F)nc12 (configuration not stated) ?
Methyltransferases: active

What do the screens show for `COc1cc(NC(=O)CSc2nnc3n(CC(C)C)c(=O)c4cc(F)ccc4n23)cc(OC)c1`?
Methyltransferases: inactive

What do the screens show for `COCCN1CC(C(=O)N2CCN(c3ncccc3C#N)CC2)CCC1=O` (configuration not stated)?
Methyltransferases: inactive

Results for Cc1c(OCc2cccc(-c3ccc(C(=O)O)cc3)c2)cc2c(c1C)C(=O)C(C1CCCC1)C2 (configuration not stated) ?
Methyltransferases: active

How did CN(C)c1ccc(CNC(=O)Cn2c(=O)oc3cc(S(=O)(=O)NC4CCCC4)ccc32)cc1 do in these assays?
Methyltransferases: inactive

How did Cc1cccc(C(C(=O)N2CCN(Cc3noc(C)n3)CC2)N(C)C)c1 (configuration not stated) do in these assays?
Methyltransferases: inactive

What do the screens show for `CC(C)N1CCN(C(=O)C2CCN(c3cnn(CC4CC4)c(=O)c3)C2)CC1` (configuration not stated)?
Methyltransferases: inactive

Results for CCOc1ccc(CNC(=O)Cn2ccc3cc(S(=O)(=O)N4CCCCC4)ccc32)cc1OC ?
Methyltransferases: inactive

What do the screens show for `COc1ccc(CCN(C)CCc2ccc(OC)c(OC)c2)cc1OC`?
Methyltransferases: inactive

What do the screens show for `Cc1nncn1C1CN(S(=O)(=O)c2ccc3c(c2)CCC3)C1`?
Methyltransferases: inactive

What do the screens show for `Cc1noc2c(Nc3ccc(C(N)=O)cc3)cc(-c3ccsc3)nc12`?
Methyltransferases: inactive

How did Cc1cc(C)c(NS(=O)(=O)c2cc3c(cc2Cl)n(C)c(=O)n3C)c(C)c1 do in these assays?
Methyltransferases: inactive

How did COc1ccc(CN2C(=O)c3cc4sccc4n3CC2(C)C(=O)NC2CCCCC2)cc1OC (configuration not stated) do in these assays?
Methyltransferases: inactive

What do the screens show for `Cc1cccc(-c2nnc3n(Cc4ccc(F)cc4)c(=O)c4ccccc4n23)c1`?
Methyltransferases: inactive

What do the screens show for `Cc1c[nH]c2ncnc(N3CCC(CN)(C(=O)Nc4cccc(OC(=O)N(C)C)c4)CC3)c12`?
Methyltransferases: active

How did CCOC(=O)c1cc2n(n1)CC(C)(C(=O)NC1CCCC1)N(c1cc(C)cc(C)c1)C2=O (configuration not stated) do in these assays?
Methyltransferases: inactive

Results for N.N.N.N.N.N.N.N.N.N.N.N.N.N.O.O.[Ru+4].[Ru+5].[Ru+5] ?
Methyltransferases: active

Results for CNC(=O)[C@@H]1C[C@@H](n2cc(CNC(=O)Nc3ccc(Cl)cc3C)nn2)CN1 ?
Methyltransferases: inactive

How did CCCCOc1ccccc1-c1cc2n(n1)CC(C)(C(=O)NC1CCCCCC1)N(CC)C2=O (configuration not stated) do in these assays?
Methyltransferases: inactive
